Sm TGR block: qHTS Assay for the Inhibitors of Schistosoma Mansoni Peroxiredoxins | Schistosoma mansoni thioredoxin glutathione reductase (TGR), Q962Y6 | purified TGR, DTNB reduction, TNB absorbance 405 nm | Potency, µM (doses to about 114 µM), actives largely listed as inhibitors | 360,000 compounds, 3% hits | AID 485364, 2010; note: nearly all actives have a fitted effect of over 60% in size
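Kinetic colorimetric format: TGR-catalysed, NADPH-driven DTNB reduction monitored via TNB absorbance. Enzyme dispensed at 20 nM; compound exposure 15 min at room temperature before reaction start.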
HCMV antiviral: qHTS Assay for inhibitors of the human cytomegalovirus (HCMV); activity change, negative = inhibition, % at 57.5 µM; 410,000 compounds, 4.5% hits; HFF cells, HCMV-luciferase reporter, 72 h; active compounds read low; in the data active = activity change below about -60%; inconclusive = no clear call, values can overlap the other calls; inactive = above about -39%
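Compounds were evaluated in HFFs infected with an HCMV luciferase reporter virus (MOI 1 PFU/cell). Luciferase in lysates collected 72 h post infection served as the replication measure.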
HCV inh: qHTS Assay for Inhibitors of Hepatitis C Virus (HCV); 340,000 compounds, 3.4% hits; Huh7.5.1 HCVcc-Cre infection, luciferase reporter, 44 h; AID 651820, 2012; Potency, µM (series often up to 41.8 µM), actives largely listed as inhibitors
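Infectious HCVcc-Cre (~0.5 moi) was added to cells just after compound, with cells seeded 4 h earlier at 1,000 per well. Luciferase activity after 44 h culture reported infection; substrate was incubated 15 min at room temperature before reading.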
SARS PLpro yeast-1: qHTS of Yeast-based Assay for SARS-CoV PLP. S. cerevisiae expressing SARS-CoV PLpro, growth rescue. Potency, µM (titrated, usually from 32.9 µM), usual class: activators. 330,000 compounds, 0.19% hits. AID 485353, 2010; calls by dose curve; note: nearly all actives have a fitted effect of over 55% in size
Pf growth 96h: Primary qHTS for delayed death inhibitors of the malarial parasite plastid, 96 hour incubation; P. falciparum luciferase reporter growth, 96 h; Potency, µM (highest dose often 28.7 µM), most hits filed as inhibitors; 320,000 compounds, 6.9% hits; AID 504834, 2011
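Infected RBCs, 2% Hct / 0.05% parasitemia final; luciferase-reporter P. falciparum; cpd 96 h, 37 C, 5% CO2; luciferase detection reagent; luminescence.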
Pf growth 48h: Primary qHTS for delayed death inhibitors of the malarial parasite plastid, 48 hour incubation; AID 504832, 2011; 310,000 compounds, 5.9% hits; Potency, µM (top dose mostly 28.7 µM), actives largely listed as inhibitors; P. falciparum luciferase growth in erythrocytes, 48 h
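Here the parasites carry a stable luciferase gene and grow inside erythrocytes in Albumax-based RPMI medium with compound for one erythrocytic cycle. Activity is scored as loss of luminescent signal.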
SARS PLpro yeast-2: qHTS of Yeast-based Assay for SARS-CoV PLP: Hit Validation; AID 652038, 2013; calls only; 1,000 compounds, 19% hits; yeast expressing SARS-CoV PLpro, growth phenotype rescue; shares compounds with SARS PLpro yeast-1; call rule not given here
Large screens that a line does not name were inactive (follow-up assays come after a bar, where shown). Hits are enriched below; roughly 15% of the tested compounds scored in any of these assays. Unless noted, calls come from the whole dose curve; as a rule, active = well fitted curve in the direction sought with a large enough effect; inconclusive = small, poorly fitted or top-dose-only effect, or another doubt; inactive = no such curve, though single readings can be large; an effect the other way counts as inactive or inconclusive.

CCN(CC)S(=O)(=O)c1ccc(NC(=S)NC(=O)CC(C)C)cc1	Pf growth 96h inconclusive, Pf growth 48h inconclusive (no result: SARS PLpro yeast-1) | SARS PLpro yeast-2 inactive
COCc1cc(=O)[nH]c(Nc2nc3ccccc3o2)n1	Pf growth 48h inconclusive
Cc1ccc(C(=O)CNc2ccc(C)c(Cl)c2)cc1	SARS PLpro yeast-1 inconclusive | SARS PLpro yeast-2 inconclusive
CCOC(=O)C1CCN(C(=O)CN(c2cc(Cl)ccc2OC)S(=O)(=O)c2ccccc2)CC1	SARS PLpro yeast-1 inconclusive, Pf growth 96h inconclusive, Pf growth 48h 14.7µM | SARS PLpro yeast-2 inactive
O=C(Nc1nc2ccccc2n1CCN1CCOCC1)c1cn(-c2ccccc2)nc1-c1ccccc1	HCMV antiviral inconclusive, HCV inh 10µM, SARS PLpro yeast-1 inconclusive, Pf growth 96h inconclusive, Pf growth 48h 10.4µM | SARS PLpro yeast-2 inconclusive
CCOC(=O)N1CCN(C(=O)CSCC(=O)Nc2nc(-c3ccc(Cl)s3)cs2)CC1	HCV inh 11.2µM, SARS PLpro yeast-1 12.6µM, Pf growth 96h inconclusive, Pf growth 48h inconclusive | SARS PLpro yeast-2 inconclusive
Cc1cc(Nc2cccc(Cl)c2)nc2ccc(NC(=O)Cc3c(F)cccc3Cl)cc12	none (no result: HCV inh, SARS PLpro yeast-1, Pf growth 96h, Pf growth 48h)
O=C(O)CCC(=O)N1N=C(c2ccccc2)CC1c1ccc2nccnc2c1 (configuration not stated)	HCMV antiviral inconclusive
O=C(COc1coc(CN2CCCc3ccccc32)cc1=O)Nc1ccccc1	HCV inh inconclusive, Pf growth 96h inconclusive, Pf growth 48h inconclusive
Cc1cc(-n2ccnc2)n2c(nc3ccccc32)c1C#N	SARS PLpro yeast-1 inconclusive (no result: Pf growth 48h) | SARS PLpro yeast-2 inconclusive
Cc1ccc(-c2nc(CS(=O)(=O)CC(=O)Nc3cc(C)ccc3C)c(C)o2)cc1	none (no result: HCV inh, SARS PLpro yeast-1, Pf growth 96h, Pf growth 48h)
CCCCCN(C(=O)NC(=O)Nc1ccc(C)cc1)S(=O)(=O)c1ccccc1	SARS PLpro yeast-1 3.16µM | SARS PLpro yeast-2 inactive
CCN1C(=O)/C(=C2/C=CC=CN2C)OC1=S	SARS PLpro yeast-1 11.2µM | SARS PLpro yeast-2 inactive
COC(=O)C1=C(C)NC(C)=C(C(=O)OC)C1C(=O)OCC(=O)N1CCCCC1C (configuration not stated)	Pf growth 96h inconclusive
Cc1cc(C)c2cc(C(c3nnnn3C3CCCC3)N3CCOCC3)c(=O)[nH]c2c1 (configuration not stated)	Pf growth 48h inconclusive
Cc1ccccc1NC(=O)CSc1nc2c(c(=O)n(C)c(=O)n2C)n1C	none
O=C(CN1CCN(Cc2ccccc2)CC1)Nc1ccc(Cl)cn1	HCV inh inconclusive (no result: Pf growth 96h)
C=CCn1c(C)cc(-c2csc(NC)n2)c1C	HCMV antiviral inconclusive, HCV inh inconclusive, Pf growth 96h inconclusive, Pf growth 48h inconclusive
COc1ccc(CCN2CCC(CN3C(=S)NC[C@@H]3Cc3ccccc3)CC2)cc1OC	none (no result: Sm TGR block, HCV inh, SARS PLpro yeast-1, Pf growth 96h, Pf growth 48h)
CC(C)(C)c1ccc(C(=O)N/C(N)=N/c2nc3ccccc3o2)cc1	SARS PLpro yeast-1 inconclusive (no result: HCMV antiviral, Pf growth 48h) | SARS PLpro yeast-2 inactive
O=C(N/N=C/c1ccccc1O)c1cccc(C(F)(F)F)c1	HCMV antiviral -101.9, HCV inh 3.98µM, SARS PLpro yeast-1 inconclusive, Pf growth 96h inconclusive, Pf growth 48h inconclusive | SARS PLpro yeast-2 inactive
CCN(C(=O)CSc1nnc(-c2ccccc2)o1)c1c(N)n(Cc2ccccc2)c(=O)[nH]c1=O	HCMV antiviral inconclusive, SARS PLpro yeast-1 inconclusive, Pf growth 96h inconclusive | SARS PLpro yeast-2 inactive
CCOC(=O)N1CCN(C(=O)CSCC(=O)Nc2nc(-c3ccc(OC)cc3)cs2)CC1	HCV inh inconclusive, Pf growth 96h inconclusive, Pf growth 48h inconclusive
O=[N+]([O-])c1ccccc1-c1cc(-c2ccccc2)on1	none (no result: Sm TGR block, HCV inh, SARS PLpro yeast-1, Pf growth 96h, Pf growth 48h)
C[C@H](CO)N1C[C@H](C)[C@@H](CN(C)S(=O)(=O)c2ccc(F)cc2)Oc2ccc(NC(=O)Nc3ccccc3)cc2C1=O	none (no result: Sm TGR block, Pf growth 96h, Pf growth 48h)
CCOc1ncccc1C(=O)OCC(=O)Nc1ccc2c(c1)CCC2	SARS PLpro yeast-1 inconclusive (no result: Sm TGR block, Pf growth 96h, Pf growth 48h) | SARS PLpro yeast-2 inactive
COc1ccc(NC(=O)c2c(C)oc3ccc(O)c(CN4CCN(Cc5ccccc5)CC4)c23)cc1Cl	none (no result: HCV inh, SARS PLpro yeast-1, Pf growth 96h, Pf growth 48h)

High-throughput results as filed in PubChem BioAssay.
